Data taken from PubChem BioAssay AID463173 (ICCB-Longwood Screening Facility, Harvard Medical School, 2010).
“And” between values parts separate entries of the source, which are not always exact repeats. Identical values can stand only once. The campaign covered roughly 52,000 compounds. About 4,300 (8.3%) were called active. Cut-off read from the data, not from the text of the source: active = survival mostly below about 52% (no sharp cut-off); inactive = mostly above about 56%. The full list was thinned out, with actives kept by preference. Some structures have more than one record in an assay (separate samples or runs), and their calls can disagree.

Test system: DeltatarO mutant
Assay: S. aureus survival, RN4220 and DeltatarO strains – OD600, teichoic acid synthesis inhibitors, primary screen (AID 463173)
Settings: S. aureus RN4220 wild type/DeltatarO growth, OD600, 18 h, stronger effect = lower value, screened at 18.75 µg/mL (by protocol)

SMILES	survival
CCc1ccc2c(c1)NC(c1cccnc1)=NC(c1ccc(C(C)(C)C)cc1)=N2	63% (inactive)
CCOC(=O)c1ccc(NC2SC(=O)N(Cc3cccc(C(=O)O)c3)C2=O)cc1 (stereo not given)	60% (inactive)
CC1=NN(c2ccccc2)C(c2ccccc2)C1 (stereo not given)	101% (inactive)
CCOC(=O)c1cccc(NC(=O)C2CCN(S(=O)(=O)c3cn(C)cn3)CC2)c1	102% (inactive)
COc1ccccc1NC(=O)c1c(NCc2sccc2C)sc2c1CCCCC2	85% (inactive)
COc1ccc(CNC(=O)CN2C(=O)CCn3nc(-c4ccccc4)cc32)c(OC)c1	69% (inactive)
CCN(CC)CCNC(=O)Cn1nc(C)c2c(C)n(-c3ccccc3)nc2c1=O	70% (inactive)
CCOc1ccc(NC(=O)CSc2ncn[nH]2)cc1	67% (inactive)
COc1ccccc1C(=O)n1nc(-c2ccccc2)nc1NCc1ccc(Cl)cc1	56% (inactive)
CN(Cc1ccccc1)C(=O)c1cc2c(s1)-c1ccc(Cl)cc1SC2	86% (inactive)
O=C(NCc1cccc(Cl)c1)c1cccn1-c1nnc(N2CCCC2)s1	37% (active)
CCOC(=O)c1cc(-c2ccc(F)cc2)n(CCC(=O)Nc2nc3cc(C)c(C)cc3s2)c1C	85% (inactive)
Cc1oc(-c2cccc(Cl)c2)nc1CN1CCC(C(=O)NCCc2ccc(Cl)cc2)CC1	87% (inactive)
COc1cc(C(=O)Nc2ccc(-c3nc4cc(C)c(C)cc4o3)cc2)cc(OC)c1OC	59% (inactive)
CCC(CC)c1nnc(NC(=O)CS(=O)(=O)Cc2ccccc2)s1	70% (inactive)
Oc1ccc(NCc2ccccc2OCc2ccc(Cl)cc2)cc1	91% (inactive)
CCN1CCN(c2cc(C)c3cc(NC(=O)/C=C/c4ccc(OCCC(C)C)cc4)ccc3n2)CC1	112% (inactive)
CCOC(=O)c1ccc(NC(=O)CCc2c(C)nc3c(c(C)nn3C)c2C)cc1	93% (inactive)
Cc1ccc(NC(=O)CSc2cn(CC(=O)N3CCCC3)c3ccccc23)cc1Cl	84% (inactive)
CCCNC(=O)c1cc2n(n1)CCCN(Cc1ccc(C)cc1)C2=O	131% (inactive)
Cn1c(=O)oc2cc(S(=O)(=O)N3CCCC(C(=O)N4CCN(c5ccc(F)cc5)CC4)C3)ccc21 (stereo not given)	92% (inactive)
CCCCCN1N=C(C)CC1=O	39% (active)
CCOc1ccc(NC(=O)CCNS(=O)(=O)c2cccs2)cc1	51% (inactive)

SMILES	survival
CCN(CC)c1cc(C)c2cc(NC(=O)c3cccc(OC)c3)ccc2n1	40% (inactive)
CCN1c2ccccc2-c2nc(SCC(=O)Nc3cc(C)c(Cl)cc3OC)ncc2S1(=O)=O	91% (inactive)
Cc1ccc(CNC(=O)C2CCCN(S(=O)(=O)c3cn(C)cn3)C2)cc1 (stereo not given)	94% (inactive)
Cn1c(CNC(=O)CSc2n[nH]c(-c3ccccc3)n2)nc2ccccc21	89% (inactive)
Cc1nc2ccn(Cc3cccs3)c(=O)c2cc1C(=O)NCc1ccccc1	78% (inactive)
Cc1ccc(-c2noc(CNC(C)C)n2)cc1	77% (inactive)
CC(=O)N1CCc2cc(Br)cc(S(=O)(=O)NCCc3cccc(C)c3)c21	75% (inactive)
O=C(CSc1nc2ccsc2c(=O)n1Cc1ccccc1Cl)NCc1ccc(Cl)cc1	101% (inactive)
COc1ccc(CNC(=O)c2ccc(NC(=O)N3CCSc4ccccc43)cc2)cc1	56% (inactive)
Cc1cc(=O)[nH]c(SCC(=O)N2CCN(c3ccccc3)CC2)n1	81% (inactive)
CCOC(=O)c1cccc(NC(=O)Cc2ccc(NC(=O)N3CCCCc4ccccc43)cc2)c1	76% (inactive)
COc1cc(OC)c(NC(=O)NCCn2nnc3cc(S(=O)(=O)N(C)C)ccc32)cc1Cl	88% (inactive)
CCC(OC(=O)CN1C(=O)c2ccccc2C1=O)C(=O)NC1CCCC1 (stereo not given)	83% (inactive)
CCN(CC)c1cc(C)c2cc(NC(=O)c3ccccc3OC)ccc2n1	7% (active)
Nc1nc(-c2ccco2)nn1C(=O)c1ccc(Cl)cc1Cl	91% (inactive)
COc1ccc(-c2ccc3c(N)c(C(=O)NCc4ccc(Cl)cc4)sc3n2)cc1	79% (inactive)
Cc1ccc(CNC(=O)CCC(=O)N2Cc3ccccc3Oc3ncccc32)cc1	71% (inactive)
CC(C)Oc1ccc(CNC(=O)Cc2ccc(NC(=O)N3CCSc4ncccc43)cc2)cc1	102% (inactive)
COC(=O)c1cccc(CN2C(=O)SC(Nc3ccc(C)cc3)C2=O)c1 (stereo not given)	50% (inactive)
Cc1ccc(NC(=O)N(Cc2cn(C)c3ccccc23)C2CCCCC2)cc1C	-13% (active)
CCOc1ccccc1CNC(=O)CCn1cccn1	67% (inactive)
CCCN1CCN(CCCNC(=O)c2ccc3c(c2)sc2nc(-c4ccc(OC)cc4)cn23)CC1	73% (inactive)
COc1ccc(-n2c(SCC(=O)NC3CCCCC3)nc3c([nH]c4ccccc43)c2=O)cc1	37% (active)

SMILES	survival
COC(=O)C1=CN(CCCN2CCCC2=O)C=C(C(=O)OC)C1c1cccs1	77% (inactive)
CCOC(=O)c1noc2ncnc(N3CCC(C)CC3)c12	75% (inactive)
Cc1cc(C(=O)O)on1	83% (inactive)
C=Cc1ccc(Cn2nc(-c3ccc(C)cc3)ccc2=O)cc1	35% (active)
O=C(Cc1ccccc1F)N1CCC(c2nc3c(nnn3Cc3ccc(F)cc3)c(=O)[nH]2)CC1	72% (inactive)
Cc1nc2ccc(NC(=O)C3CCCCC3)cc2c(=O)n1Cc1ccccc1	63% (inactive)
CC(CNC(=O)c1ccc(Cn2c(=O)c3cccn3c3cccnc32)cc1)c1ccccc1 (stereo not given)	41% (active)
Cc1cc(C)c(NC(=O)Cn2nnc(C(=O)Nc3ccc(F)cc3F)c2N)c(C)c1	81% (inactive)
COC(=O)c1ccc(NC(=O)CC2C(=O)N(c3cccc(OC)c3)C(=O)N2C(C)C)cc1 (stereo not given)	88% (inactive)
COc1ccc2[nH]c(C)c(CCNS(=O)(=O)c3cc(F)ccc3OC)c2c1	57% (inactive)
Cc1ccc(OC(=O)c2cccnc2)cc1	97% (inactive)
Cc1ccc(NC(=O)c2cccc3c(=O)c4c([nH]c23)CCCC4)c(C)c1	69% (inactive)
COc1ccc(C2C(C(=O)Nc3ccccc3)=C(C)Nc3nc(-c4ccccc4)nn32)c(OC)c1 (stereo not given)	82% (inactive)
CCOC(=O)N1c2ccccc2Sc2ccccc21	98% (inactive)
CC1=CC(C)(C)N(C(=O)Cc2ccccc2)c2ccccc21	115% (inactive)
CC(C)c1ccc(Nc2c(-c3ccccn3)nc3ccccn23)cc1	-4% (active)
Cc1cccc(CN2C(=O)c3ccccc3Sc3ccc(C(=O)NCCCN4CCOCC4)cc32)c1	37% (active)
COc1ccc(CCNC(=O)CCn2c(=O)c3ccccc3n(Cc3ccccc3C)c2=O)cc1OC	86% (inactive)
Cc1nc2c(C(=O)NCCc3ccc(Cl)cc3)c[nH]n2c(=O)c1Cc1ccc(Cl)cc1	-14% (active)
COc1ccc(-c2nc3cc(C(C)C)ccc3o2)cc1NC(=O)COc1ccc(C)cc1C	37% (active)
Cc1ccc2oc(C(=O)Nc3sc4c(c3C(=O)NCC3CCCO3)CCC4)cc(=O)c2c1 (stereo not given)	79% (inactive)
CCOC(=O)C(C)Sc1nc(-c2ccccc2)ccc1C#N (stereo not given)	82% (inactive) and -1% (active)
Cn1nnnc1SCCCNCc1ccc(-c2ccc(F)c(Cl)c2)o1	82% (inactive)

SMILES	survival
Cc1ccccc1NC(=O)CSCn1nnc2c(=O)[nH]c(Cc3ccc(F)cc3)nc21	55% (inactive)
Cc1ccc(Nc2c(-c3ccc(C)s3)nc3ccccn23)cc1	31% (active)
CN(C)c1ccc(CNC(=O)C2CCN(S(=O)(=O)c3ccc4c(ccn4C)c3)CC2)cc1	95% (inactive)
Cc1nn(C)c2c1c(-c1ccccc1)cc(=O)n2C(C)C(=O)NCCc1ccc(Cl)cc1 (stereo not given)	99% (inactive)
Cc1ccc(C)c(Cn2c(=O)n(C(C)C)c(=O)c3oc4ccccc4c32)c1	51% (active)
O=C(O)CCC(=O)Nc1ccncc1	92% (inactive)
CCOc1ccc(CNC(=O)c2ccc3c(c2)sc2nc(-c4ccccc4)cn23)cc1	74% (inactive)
Cc1ccc(NC(=O)C2CCCN(c3ncnc4c3nc3n4CCCCC3)C2)cc1F (stereo not given)	92% (inactive)
Cc1cc(C)c2oc(-c3ccc(Cl)c(NC(=O)c4cccs4)c3)nc2c1	55% (active)
CCN1CCN(c2cc(C)c3cc(NC(=O)c4cc(Br)ccc4Cl)ccc3n2)CC1	32% (active)
Fc1ccc(N2CCN(c3nc4ccccc4c4nc(-c5cccnc5)nn34)CC2)cc1	93% (inactive)
O=C(CC1Nc2ccccc2NC1=O)Nc1cccc2ccccc12 (stereo not given)	93% (inactive)
Nc1nc(CSc2ccccn2)nc(Nc2ccccc2)n1	97% (inactive)
Cc1c(Cl)cccc1NC(=O)c1ccc(NC(=O)N2CCSc3ncccc32)cc1	72% (inactive)
CCn1c(=O)c2cc(C(=O)N3CCN(c4cccc(Cl)c4)CC3)sc2c2ccccc21	62% (inactive)
COC(=O)c1c(NC(=O)CS(=O)(=O)c2ccc(C)cc2)sc2c1CCCCC2	76% (inactive)
Brc1cccc(Nc2nc3nonc3nc2NCc2ccco2)c1	6% (active)
CCOC(=O)C1CCN(C(=O)c2ccc3c(c2)sc2nc(-c4ccc(OCC)cc4)cn23)CC1	69% (inactive)
CC(C)NC(=O)CCC(=O)N1Cc2ccccc2Oc2ncccc21	0% (active)
COC(=O)c1[nH]c2ccc(F)cc2c1N	98% (inactive)
N#CC1=C(N)Oc2c(c(=O)oc3ccccc23)C1	31% (active)
